DT40 TDP1 no CPT: qHTS for Inhibitors of human tyrosyl-DNA phosphodiesterase 1 (TDP1): qHTS in cells in absence of CPT; DT40 Tdp1-/- hTDP1 cells, no CPT, ATP luminescence, 48 h; Potency, µM (series often up to 46.2 µM), for the others: at the top dose activity change, negative = growth inhibition, most hits filed as inhibitors; 420,000 tested, 15% active; note: potency is the fitted concentration of half-maximal effect; nearly all actives have a fitted effect of over 55% in size
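Chicken DT40 Tdp1-/- cells complemented with human TDP1, screened without camptothecin (DMSO vehicle only), 400 cells/well. Compounds pin-transferred, cells incubated at 37 °C for at least 48 hr. Growth read as ATP-dependent luminescence (CellTiter-Glo, 30 min at RT).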
HT1080 IDH1KD tx: kills HT-1080 cells with IDH1 knockdown; 360,000 tested, 2% active; HT-1080 IDH1 knockdown viability, ATP luminescence, 48 h; Potency, µM (highest dose often 46.1 µM), for the others: at the highest dose activity, negative = toxicity, most hits filed as cytotoxic; AID 686971;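 note: potency is the fitted concentration of half-maximal effect; 0% = DMSO wells and -100% = cell-free medium wells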
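HT-1080-IDH1KD cells (IDH1 knocked down), 750/well in RPMI with 5% FBS, treated with compound 48 h at 37 degrees C. Viability by CellTiter-Glo luminescence, normalised to DMSO and no-cell wells; concentration-response curves classed.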
DT40 TDP1 CPT: DT40-hTDP1 cell growth loss with CPT; chicken DT40 Tdp1-/-;hTDP1 cells + 20 nM CPT, ATP luminescence, 48 h; Potency, µM (series often up to 46.2 µM), without a hit: at the highest dose activity change, negative = growth inhibition, hits mostly inhibitors; 420,000 tested, 12% active; note: potency is the fitted concentration of half-maximal effect; nearly all actives have a fitted effect of over 55% in size
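Cell growth measured by CellTiter-Glo luminescence after a minimum 48 h, 37 C compound exposure with 20 nM CPT in Tdp1-knockout DT40 cells stably expressing hTDP1, seeded 400/well; qHTS titration format.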
IL1B secr inh: blocks inflammasome-driven IL-1 beta release; THP-1 LPS/ATP IL-1B secretion, AlphaLISA, 16 h; active compounds read low; activity change, % at 57.5 µM; 360,000 tested, 4.7% active; in the data active = activity change below about -50%; inconclusive = mostly about -30% to -49%
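THP-1 cells pretreated 1 hr with compounds (up to 57.5 uM final), then stimulated with LPS (250 ng/mL final) plus ATP (1.25 mM final); secreted IL-1B measured by AlphaLISA after 16 hr, decreased signal indicating inhibition.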
HT1080-NT tox: kills 2HG-producing HT-1080-NT fibrosarcoma cells. 360,000 tested, 1.6% active. HT-1080-NT fibrosarcoma viability, CellTiter-Glo ATP luminescence, 48 h. Potency, µM (series often up to 46.1 µM), inactives show top-dose activity, negative = less viability, actives largely listed as cytotoxic;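 note: NT is the 2HG producing partner of a matched IDH1 knockdown line; potency is the fitted concentration of half-maximal effect; 0% = DMSO-treated cells and -100% = media-only wells without cells; nearly all actives have a fitted effect of over 55% in size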
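Read-out is CellTiter-Glo luminescence after 10 minutes at room temperature, following 48 hours' compound treatment of HT-1080-NT cells (750 cells/well, RPMI, 5% FBS, 37 degrees C).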
ELG1 DNA repair: inhibitors of ELG1-dependent DNA repair in HEK293T cells. Potency, µM (titrated, usually from 46.1 µM), inactives show at the top dose activity change, negative = inhibition, most hits filed as inhibitors. 330,000 tested, 2.3% active. AID 504467. HEK293T ELG1-luciferase reporter, luminescence, 16 h; DNA damage induced by 5-fluorouridine; note: potency is the fitted concentration of half-maximal effect; nearly all actives have a fitted effect of over 55% in size
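In this reporter screen, reduction of luminescence relative to DMSO vehicle indicated activity. Compounds and 5-fluorouridine were added together to 2,000 cells per well, incubated for 16 hr at 37 °C, then developed with ONE-Glo.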
Active calls of the source: *; i = inactive; ? = inconclusive; / = no result shown; [ ] = remark or other dose. A selection: hits, their analogues and other compounds. The true share with any hit is near 19%. Unless noted, calls come from the whole dose curve; as a rule, active = well fitted curve in the direction sought with a large enough effect; inconclusive = small, poorly fitted or top-dose-only effect, or another doubt; inactive = no such curve, though single readings can be large; an effect the other way counts as inactive or inconclusive. Unless noted, % is set by controls: 0 for no effect and ±100 for the full control effect.

SMILES | DT40 TDP1 no CPT | HT1080 IDH1KD tx | DT40 TDP1 CPT | IL1B secr inh | HT1080-NT tox | ELG1 DNA repair
Cc1cccc(NCc2ccc(O)c3ncccc23)c1C | 15µM* | ? | ? | 23 | -23% | 8%
Cc1ccccc1CNC(=O)C1CCC(=O)N(C2CCCCCC2)C1 (stereo not drawn) | ? | -2% | -3% | i | 4% | 2%
CC(=O)[C@@H]1[C@H]2[C@H](C(=O)[C@H]3OC[C@@H]2O3)[C@H]2C=Cc3ccccc3N21 | 21µM* | / | ? | / | / | /
N#Cc1cccc(NC(=O)c2cc3c(s2)-c2ccc(Cl)cc2SC3)c1 | 23µM* | / | 26µM* | / | / | /
Cc1cc(S(=O)(=O)Nc2ccc(C(=O)NC3CC3)cc2)ccc1F | -9% | 1% | 7% | -3 | 6% | /
CCc1cccc2c1NC1(CCCC1)CC2C (stereo not drawn) | 21µM* | -1% | ? | 34 | 17% | 11%
Cc1ccc(S(=O)(=O)N2CCOCC2)cc1NC(=O)CSc1nnnn1C | 0% | 21% | -21% | 10 | 19% | -8%
O=C(NCCc1nc2ccccc2n1CCCOc1ccccc1Cl)C1CCCCC1 | 7.1µM* | / | 10µM* | / | / | /
COc1ccc(C(=O)n2c(-c3ccco3)nc3ccccc32)cc1 | 4.1µM* | 5.8µM* | 6.5µM* | -6 | ? | ?
CN(Cc1ccccc1)C1CCNCC1 | 5% | 2% | 4% | -11 | -1% | -15%
CN(C)c1cccc(C(=O)Nc2cccc(F)c2)c1 | -10% | 3% | -6% | -15 | 8% | ?
COc1ccc(C(=O)NCC(c2cccs2)S(=O)(=O)c2ccc(C)cc2)cc1 (stereo not drawn) | 15µM* | / | 23µM* | / | / | /
O=C(Cc1cccc(NC(=O)C2CCCN(C(=O)CCc3ccccc3)C2)c1)Nc1cccc(C(=O)N2CCOCC2)c1 (stereo not drawn) | ? | 2% | ? | -4 | 1% | /
COC(=O)c1cccc(NC(=O)CC2C(=O)NCCN2C(=O)Nc2cc(C)cc(C)c2)c1 (stereo not drawn) | 0% | -30% | -2% | -62* | -21% | -20%
C=C(C)C(=O)N1CCN(C(=O)C(=C)C)c2ccccc21 | -5% | 2% | 0% | 22 | -10% | /
O=C(NN1CCCCC1)NN1CCCCC1 | -12% | 0% | -30% | 38 | 25% | /
COc1ccc(OC)c(CNC(=O)C2CCCN(c3ncnc4onc(-c5ccc(F)cc5)c34)C2)c1 (stereo not drawn) | -8% | / | 4% | / | / | /
COc1ccc(C(CNC(=O)CCNS(=O)(=O)c2ccccc2C(F)(F)F)N2CCOCC2)cc1 (stereo not drawn) | -8% | 12% | -13% | -12 | 3% | /
CCc1nc2ccc(C(=O)NCCCN3CCN(c4ccc(F)cc4)CC3)cc2nc1CC | ? | ? | ? | 2 | ? | ?
C(=N\Nc1nn[nH]n1)/c1ccccc1 | -13% | 4% | -1% | 4 | 1% | 9%
CNC(=O)c1cc(C(=O)c2ccc(Cl)cc2)c[nH]1 | -22% | 15% | -3% | -15 | 20% | ?
CC(Oc1ccc(C#N)cc1)C(=O)N1CC=C(c2ccccc2)CC1 (stereo not drawn) | ? | ? | ? | -61* | ? | ?
COc1ccc(NC(=O)c2ccc3c(=O)n(CC4CCCO4)c(=S)[nH]c3c2)c(OC)c1 (stereo not drawn) | 13µM* | 6% | ? | 15 | 7% | -23%
Cc1oc2ncn(CC(C)C)c(=O)c2c1C(=O)NCCc1ccccc1 | 16µM* | / | ? | / | / | /
Cc1ccccc1C(=O)Nc1sc2c(c1C(=O)N1CCCCC1)CCC(C)C2 (stereo not drawn) | ? | / | 18µM* | / | / | /
SMILES | DT40 TDP1 no CPT | HT1080 IDH1KD tx | DT40 TDP1 CPT | IL1B secr inh | HT1080-NT tox | ELG1 DNA repair
O=C1C=C(c2ccc(F)cc2OCc2ccccc2)C[C@@H](c2ccc(F)cc2)C1 | 4% | -17% | -9% | -18 | -15% | ?
O=C(NCc1ccc(F)cc1)C1CCCN(c2cnccn2)C1 (stereo not drawn) | -14% | 6% | 1% | 3 | 6% | 5%
COc1ccc(CC(=O)NCC2CCCN(Cc3ccc(OC(F)(F)F)cc3)C2)cc1 (stereo not drawn) | 18µM* | -5% | 0% | -22 | ? | -9%
Cn1c(=O)[nH]c(=O)c2[nH]c(N(Cc3ccccc3)Cc3ccccc3)nc21 | 15µM* | ? | ? | -14 | ? | ?
C=CCSc1nnc(NC(=O)CCN2C(=O)C3CC=CCC3C2=O)s1 (stereo not drawn) | 1% | -5% | -20% | 11 | -6%[9.24 µM] | ?
Cc1cccc(N2CC(c3nc4ccc(C)cc4[nH]3)CC2=O)c1 (stereo not drawn) | ? | / | -6% | / | / | /
CC(=O)N1c2ccccc2C(C)=CC1(C)C | -17% | 0% | -18% | 15 | 11% | 6%
O=C(C1CCCN(S(=O)(=O)c2ccc(Br)s2)C1)N1CCN(c2ccc(F)cc2)CC1 (stereo not drawn) | 12µM* | / | 18µM* | / | / | /
Cc1cc2c(cc1S(=O)(=O)N1CC(C)CC(C)C1)OCC(=O)N2 (stereo not drawn) | -5% | 2% | -4% | 15 | ? | 3%
CCOc1ccccc1N1Cc2cc(C)c(C)cc2C1 | ? | -3% | 26µM* | 4 | 0% | 18%
CCCn1c(N)c(N(CCOC)C(=O)CSc2cc(C)c3ccccc3n2)c(=O)[nH]c1=O | -1% | 1% | 21% | 13 | -1% | /

Compound activity (PubChem)
